The text below walks through data of PubChem BioAssay AID686979 (National Center for Advancing Translational Sciences (NCATS), 2013).

The campaign covered roughly 420,000 compounds. About 50,000 (12%) were called active. Roughly 26% stayed inconclusive and do not appear here. The sample as a whole holds a higher share of actives than the screen did. Unmarked numbers belong to inactive results. Calls come from the whole dose curve; as a rule, active = well fitted inhibition curve with a large enough effect; inconclusive = small, poorly fitted or top-dose-only effect; inactive = flat fitted curve, though single readings scatter.
% is set by controls: 0 for no effect and ±100 for the full control effect; potency is the fitted concentration of half-maximal effect.

The assay in a line: qHTS for Inhibitors of human tyrosyl-DNA phosphodiesterase 1 (TDP1): qHTS in cells in presence of CPT. Note: nearly all actives have a fitted effect of over 55% in size. The conditions noted are these: chicken DT40 Tdp1-/-;hTDP1 cells + 20 nM CPT, ATP luminescence, 48 h; series mostly up to 46.2 µM; activity change, negative = growth inhibition: at the top concentration. In outline:
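Cell growth measured by CellTiter-Glo luminescence after a minimum 48 h, 37 C compound exposure with 20 nM CPT in Tdp1-knockout DT40 cells stably expressing hTDP1, seeded 400/well; qHTS titration format.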
For the compound `CC(C)Cc1nnc(NC(=O)CCNC(=O)c2ccccc2Cl)s1`, the “activity change, negative = growth inhibition” value is -10%.
On the same count and under the same terms, the result for `N#C/C(=C\c1ccc(O)c(O)c1)C(N)=O` reads -2.05%; that for `CC(=O)N/C(=C/c1ccc(Cl)cc1)C(=O)NCCc1c[nH]c2ccccc12`, -13.8%.
Still for that read-out and setting: the result for `O=C(NC(=O)c1ccccc1)NC(=O)c1ccccc1` reads -13.4%.
Take `COc1ccc(C(=O)Nc2cccnc2)cc1C(=O)Nc1cccnc1`: the “activity change, negative = growth inhibition” value was -4.05%.
For the compound `COc1ccccc1-c1cc2nc(C)c(CCC(=O)O)c(C)n2n1`, the “activity change, negative = growth inhibition” value was 4.44%.
As to `COc1ccc(C(=O)N2CCC3(CCCN(C(c4ccccc4)c4ccccc4)C3)CC2)cc1`, the “activity change, negative = growth inhibition” value is 21%.
Same read-out and setting: the same measure for `CCCCNc1ccc(-c2nc(-c3ccncc3)no2)cc1[N+](=O)[O-]`: -27.8%.
With `Cc1cc(C(=O)O)ccc1[N+](=O)[O-]`, the “activity change, negative = growth inhibition” value was -11.6%.
On to `Cc1cc(O)ccc1-c1cc(C(=O)NCc2cc(C(F)(F)F)cc(C(F)(F)F)c2)[nH]n1`, for which the Potency is 18.4 µM (active).
For `CC12CN(Cc3ccccc3)CC(C)(CN(Cc3ccccc3)C1)C2=NO`, the Potency is 23.1 µM (active).
As for `CS(=O)(=O)c1ccccc1C(=O)Nc1ccc2sccc2c1`, the “activity change, negative = growth inhibition” value was -0.774%.
The same measure, in the same setting: the same measure for `O=C(Nc1nnc(SCc2ccc(Cl)cc2Cl)s1)C1COc2ccccc2O1` (configuration not stated): -17.7%; for `CC(=O)NCCC(=O)Nc1nc(-c2ccc3c(c2)OCCO3)cs1`: 1.03%; for `CCC(=O)N(Cc1cc2cc(OC)ccc2[nH]c1=O)c1ccccc1C`: -12.5%.
Still for that read-out and setting: the same measure for `CC(C)(O)CCC(O)[C@@](C)(O)C1CC[C@]2(O)C3=CC(=O)C4CC(O)C(O)C[C@]4(C)C3CC[C@]12C` (some centres not stated): 13.7%; for `COc1cccc(-n2c(SCC(=O)NC3CCS(=O)(=O)C3)nc3ccccc3c2=O)c1` (configuration not stated): 3.4%.
`CN(C)C(CNC(=O)Cc1ccc([N+](=O)[O-])cc1)c1ccccc1` (configuration not stated): the “activity change, negative = growth inhibition” value was -2.26%.
Still for that read-out and setting: the same measure for `Cc1ccc(NC(=O)CCOc2ccccc2)cc1S(=O)(=O)Nc1ccccc1Cl`: -1.11%.
On the same count and under the same terms, the result for `Cc1cccc(C)c1-n1nnnc1C1(C)CCC(=O)N1CCOc1ccccc1` (configuration not stated) reads -22.9%; that for `Cc1ccc(-c2noc(CC(c3ccccc3)c3ccccc3)n2)cc1`, -27.7%; that for `Cc1cc(=O)n2nc(N3CCCC(C(=O)NCc4ccc(Cl)cc4)C3)sc2n1` (configuration not stated), -8.25%.
With `Cc1ccnc(NC(=O)c2ccco2)n1`, the “activity change, negative = growth inhibition” value was -29.5%.
Still for that read-out and setting: the result for `COC(=O)C[C@H]1C[C@@H]2c3cc(N(C)C)ccc3O[C@@H]2[C@H](CO)O1` reads 6.29%; that for `CCCCc1nc2cc(C(=O)NCCc3cnn(C)c3)ccc2o1`, -21.1%.
Same read-out and setting: the result for `COc1ccc(C(=O)n2nc(C)c(Br)c2C)cc1OC` reads -17.2%.
The same measure, in the same setting: the same measure for `OC(c1nc2ccc(F)cc2[nH]1)C(O)c1nc2ccc(F)cc2[nH]1` (configuration not stated): 1.53%.
On to `O=C(NCC(=O)N1CCCC(C(F)(F)F)C1)c1ccccc1F` (configuration not stated), for which the “activity change, negative = growth inhibition” value is -11.4%.
With `COCC(C)n1c(SCc2ccc(C(=O)OC)o2)nc2ccccc2c1=O` (configuration not stated), the Potency is 7.31 µM (active).
With `Cc1ccc(OC(=O)CSc2nnc(-c3cccs3)o2)cc1`, the “activity change, negative = growth inhibition” value was 1.42%.
Still for that read-out and setting: the same measure for `COc1cccc(Nc2ncccc2C(=O)O)c1`: -0.267%.
Take `Cc1ccc2oc(C(=O)Nc3ccc(S(=O)(=O)N4CCCCCC4)cc3)cc(=O)c2c1`: the “activity change, negative = growth inhibition” value is -24.2%.
For the compound `CC(C)c1cc(Cn2c3ccccc3c(=O)n2C(C)Cn2cc(C3CC3)nn2)on1` (configuration not stated), the Potency entry was “inactive”.
Take `Cc1ccc2cccc([N+](=O)[O-])c2n1`: the “activity change, negative = growth inhibition” value was 3.55%.
Same read-out and setting: the same measure for `Cn1c(N)cc(=O)n(C)c1=S`: -6.81%; for `CC(C)(C)NC(=O)NC(=O)COC(=O)CCC1CCCCC1`: -24.2%.
On the same count and under the same terms, the same measure for `O=[N+]([O-])c1ccccc1/C=C/CN1CCCC(CO)C1` (configuration not stated): -0.367%; for `Nc1nc(SCC(=O)NN(c2ccccc2)c2ccccc2)n[nH]1`: -13.5%; for `CCCn1nnnc1NCc1ccc(OC)cc1`: -2.53%.
In the case of `CCOC(=O)CNC(=O)c1nn(-c2cccc(OC)c2)c(=O)c2ccccc12`, the “activity change, negative = growth inhibition” value is 4.95%.
Still for that read-out and setting: the same measure for `Cc1ccc(Cn2c(SCC(=O)N/N=C/c3ccccc3OCC(=O)O)nc3ccccc32)cc1`: -7.54%.
On the same count and under the same terms, the same measure for `COC(=O)c1ccc(NC(=O)CSc2nnc(CNc3ccc(OC)cc3)n2C)cc1`: 5.11%.
As for `CCOC(=O)c1c(C)[nH]c(CCC(=O)NCCCN2CCN(c3cc(C)ccc3C)CC2)c1C`, the Potency was 4.61 µM (active).
On to `O=C1Nc2ccccc2NC(c2ccc3c(c2)OCO3)=C1N(Cc1ccc(F)cc1)C(=O)c1ccco1`, for which the Potency is 16.4 µM (active).
Still for that read-out and setting: the same measure for `COc1cncc(-c2cnc3sc(NCCc4ccccn4)nn23)c1`: 13 µM (active); for `O=C(Nc1ncc([N+](=O)[O-])s1)C1COc2ccccc2O1` (configuration not stated): 14.6 µM (active).
Turning to `COc1cc(/C=N/NC(=S)Nc2cccnc2)cc(OC)c1O`, the “activity change, negative = growth inhibition” value is 0.37%.
`Nc1nc(-c2ccccc2)cc(-c2ccccc2)n1`: the Potency was 16.4 µM (active).
For the compound `CCOC(=O)c1c(S(=O)(=O)NCC(=O)Nc2ccc(Cl)c(C(F)(F)F)c2)c(C)n(C)c1C`, the Potency is 18.4 µM (active).
Still for that read-out and setting: the same measure for `Cc1ccc(C(=O)Nc2c(C(=O)NC(C)(C)C)oc3ccccc23)cc1`: 20.6 µM (active).
For `Cc1ccc2c(c1)C1CN(C)CCC1N2S(=O)(=O)c1cccc(F)c1` (configuration not stated), the “activity change, negative = growth inhibition” value is -24.4%.
`O=[N+]([O-])c1ccc(C=Nc2ccc(Cl)cc2Cl)s1`: the Potency was 6.51 µM (active).
